# Screening results (PubChem)
# The list is not random: actives were taken first. Their share in the collection is about 0.54%.
# Vif-APOBEC3F blk = Vif-A3F binding inhibition | HeLa A3F-eYFP + Vif (tagged APOBEC3F with the HIV-1 protein that degrades it), YFP fluorescence increase | Potency, µM (top dose mostly 46.1 µM), inactives show top-dose activity, negative = active | 0.2% of 390,000 active | AID 602313; also: potency is read from the fitted curve at half-maximal effect; % of control where 0% means no effect; nearly all actives have a fitted effect of over 65% in size
#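 HeLa cells stably expressing A3F-eYFP plus Vif, plated and incubated overnight at 37 deg C, then exposed to compounds overnight at 37 deg C. Blocked degradation read as raised yellow fluorescence (Ex 488/Em 500-530).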
# TRPML1 ag = human mucolipin-1 channel agonism; AID 624414; TRPML1-expressing cells, Ca2+ dye fluorescence, FDSS; 0.12% of 410,000 active; activation, % (no concentration beside the values); in the data active = activation above about 50%; inconclusive = mostly about 30% to 49%; also: 0% is about no effect
# Target sequence (Q9GZU1 whole entry, looked up): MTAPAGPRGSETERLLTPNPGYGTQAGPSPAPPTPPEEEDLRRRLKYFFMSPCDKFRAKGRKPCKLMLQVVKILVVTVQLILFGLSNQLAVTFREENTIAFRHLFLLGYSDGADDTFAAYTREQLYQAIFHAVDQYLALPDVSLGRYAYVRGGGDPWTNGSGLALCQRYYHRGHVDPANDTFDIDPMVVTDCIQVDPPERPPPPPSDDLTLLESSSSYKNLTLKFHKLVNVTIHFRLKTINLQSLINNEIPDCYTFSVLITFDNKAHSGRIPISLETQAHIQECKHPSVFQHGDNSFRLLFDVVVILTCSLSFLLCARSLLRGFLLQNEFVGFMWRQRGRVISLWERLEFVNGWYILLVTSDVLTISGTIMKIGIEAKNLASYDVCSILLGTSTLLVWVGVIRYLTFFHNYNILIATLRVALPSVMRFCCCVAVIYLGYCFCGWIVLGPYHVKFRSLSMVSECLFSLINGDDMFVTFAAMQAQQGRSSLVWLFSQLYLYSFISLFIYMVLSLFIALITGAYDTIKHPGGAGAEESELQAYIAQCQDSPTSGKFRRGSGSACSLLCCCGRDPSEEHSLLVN
#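 Tetracycline-induced TRPML1-DL cells are seeded and incubated overnight before loading with a no-wash Ca2+ dye and quencher. Agonist activity is taken from the 110 s fluorescence read following compound pin-transfer on an FDSS, before EC80 54-4 challenge.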
# Vif-A3G inh = blocks the Vif interaction with human APOBEC3G | Q9HC16 | HeLa A3G-eYFP + Vif (tagged APOBEC3G with the HIV-1 protein that degrades it), YFP fluorescence, overnight | Potency, µM (highest dose often 46.1 µM), for inactives: top-dose activity, negative = active, hits mostly inhibitors | 0.076% of 410,000 active; also: potency is read from the fitted curve at half-maximal effect; % is scaled to controls: 0 for no effect and ±100 for the full control effect; nearly all actives have a fitted effect of over 60% in size
#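 Read-out is eYFP fluorescence (Ex 488/Em 500-530) from Vif-expressing HeLa A3G-eYFP cells; more signal means A3G escaped Vif-mediated degradation. Cells plated overnight, compound pinned in, incubated overnight at 37 deg C.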
# TRPML1 inh = human mucolipin-1 channel inhibition; Q9GZU1; TRPML1-inducible cells, Ca2+ dye fluorescence, FDSS; stronger effect = lower value; inhibition of EC80 agonist-evoked calcium signal; activity change, negative = inhibition, % (concentration not given with the values); 0.02% of 390,000 active; in the data active = activity change below about -50%; inconclusive = between about -30% and that limit;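 also: stimulus is agonist 54-4 at its EC80 concentration; % is scaled to controls: 0 for no effect and ±100 for the full control effect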
#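 Calcium fluorescence in TRPML1-DL cells induced overnight with Tet: a 110 s read after compound pin addition, then a 110 s antagonist read after challenge with 54-4 at 4 uM final (EC80).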
# AT treatment = candidate therapy for ataxia-telangiectasia | F2112 A-T fibroblasts, KAP-1 phosphorylation AlphaLISA; neocarzinostatin DNA damage 30 min before lysis | Potency, µM (top dose mostly 57.5 µM), inactives show top-dose activation, usual class: activators | 0.19% of 320,000 active; also: potency is read from the fitted curve at half-maximal effect; % of control where 0% means no effect; nearly all actives have a fitted effect of over 45% in size
#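 ATM-like activity read as KAP-1 phosphorylation via AlphaLISA donor/acceptor antibody pairs after lysis and 6 hr at 25C. Cells were ATM-null patient fibroblasts (F2112, hTERT), dosed 60 min, then exposed to the DSB inducer NCS for 30 min.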
# Active calls of the source: *; ? = inconclusive; . = not tested or not shown. Unless noted, calls follow the shape of the dose curve; as a rule, active = well fitted curve in the direction sought with a large enough effect; inconclusive = small, poorly fitted or top-dose-only effect, or another doubt; inactive = no such curve, though single readings can be large; an effect the other way counts as inactive or inconclusive.
SMILES,Vif-APOBEC3F blk,TRPML1 ag,Vif-A3G inh,TRPML1 inh,AT treatment
Nc1c(C(=O)Nc2ccc(S(=O)(=O)N3CCCC3)cc2)sc2nc3cc4c(cc3cc12)CCC4,10µM*,3,13µM*,3,-4%
CCOC(=O)c1c(Nc2ccc(Cl)cc2)sc(/C=C2\C=Nc3ccccc32)c1O,7.1µM*,1,-18%,0,4%
COc1ccc(CCNC(=O)CCc2ccc(S(=O)(=O)NC(C)C)cc2)cc1OC,2%,2,3%,-1,1%
CC(=NNC(=O)c1ccncc1)c1ccccc1O,8%,0,2%,-14,.
CC(C)NC(=S)NC(c1ccccc1)(c1ccccc1)c1ccccc1,-6%,70*,-2%,-2,-7%
COc1cc([C@@H]2c3cc4c(cc3[C@@H](O[C@@H]3O[C@@H]5CO[C@@H](C)O[C@H]5[C@H](O)[C@H]3O)[C@H]3COC(=O)[C@H]23)OCO4)cc(OC)c1O,-1%,-1,-2%,6,.
COc1ccc(S(=O)(=O)Oc2ccc3ccccc3c2)cc1,-17%,1,?,38,22%
Cc1cccc(-c2nc(SCc3cc(=O)c4c(C)cc(C)cc4[nH]3)n[nH]2)c1,?,2,?,12,.
CN(C)c1ccc(/C=C/c2c(Cl)cnc3ccccc23)cc1,.,3,?,.,.
Cc1ccc2nc(/C(C#N)=C/c3ccc(-c4cccc([N+](=O)[O-])c4)o3)[nH]c2c1,10µM*,5,-23%,7,1%
CCOC(=O)c1c(CC(C)C)csc1/N=C/C1C(=O)CCCC1=O,22µM*,5,?,20,1%
N#Cc1cc(-c2ccccc2)nc(N2CCNCC2)n1,9%,0,-4%,5,32µM*
Cc1cc(C)cc(-n2ccn(Cc3ccc(F)cc3)c(=O)c2=O)c1,1%,0,-3%,18,.
O=S1(=O)CCO[C@H]2CCCC[C@@H]2N1Cc1ccccc1F,.,-1,-1%,.,.
Cc1ccc(S(=O)(=O)N2C[C@H]3C(=O)C[C@@H](c4ccccc4)N(S(=O)(=O)c4ccc(C)cc4)[C@H]3C[C@H]2c2cccc(C)c2)cc1,.,93*,-4%,?,.
O=C1N/C(=N\S(=O)(=O)Cc2ccccc2)S/C1=C/c1cc([N+](=O)[O-])ccc1O,-23%,74*,2%,-4,5%
O=C(O)CCCNc1cc(N2CCC3(CC2)OCCO3)c2noc3c2c1C(=O)c1ccccc1-3,.,.,.,.,2%
CCOC(=O)c1cn(Cc2ccccc2)c2cc(C)nn2c1=O,-3%,0,0%,7,0%
Cc1cc(C)cc(-n2c(C)cc(C(=O)C(=O)Nc3nnc(C)s3)c2C)c1,-5%,0,2%,31,.
CN(C)c1ccc2c(c1)OC(N)=C(C#N)C2c1cccc(F)c1 (configuration not stated),22µM*,23,?,11,9%
CN(CCC#N)c1ccc(/C=C(\C#N)c2ccccn2)cc1,-3%,-1,-1%,-22,-5%
Cn1ccc2c(N3CCCCC3)cc3c(c21)C1CCC3C1 (configuration not stated),.,57*,-6%,-24,.
CCc1c(C)nc(SCc2nc(-c3ccccc3C)no2)[nH]c1=O,0%,4,2%,-19,.
CSc1ccc(Cn2c(C)c(C(=O)NCc3ccc(F)cc3)sc2=O)cc1,.,0,1%,.,.
COC(=O)c1c(-c2ccc(OC)cc2)sc2cc3c(cc12)OCO3,5%,0,2%,57,36%
SMILES,Vif-APOBEC3F blk,TRPML1 ag,Vif-A3G inh,TRPML1 inh,AT treatment
CN(C(=O)c1cccc(C(=O)N(C)c2ccccc2)c1)c1ccccc1,4%,2,2%,10,-3%
Cc1[nH][nH]c(=O)c1C(c1c(C)[nH][nH]c1=O)c1cn(Cc2ccccc2Cl)c2ccccc12,-8%,1,11µM*,-6,-6%
O=c1oc2cc(O)ccc2cc1-c1nc2c(s1)CCc1ccccc1-2,-48%,83*,5%,-6,18µM*
O=C(C[n+]1cccc2cccc(O)c21)c1ccc(F)cc1,.,16,-5%,.,.
COc1cc(O)c(CC=C(C)C)c(O)c1C(=O)CCc1ccc(O)cc1,0%,.,-7%,.,0%
N#C/C(=C\c1coc2ccc(O)cc2c1=O)C(=O)Nc1nc2ccccc2s1,?,72*,?,-22,-3%
CN(C)c1ccc(/C=C2/CCCc3c2nc2ccccc2c3C(=O)O)cc1,.,5,-3%,.,.
CCOc1ccc(CCNC(=O)c2ccc(C)c(-n3cnc4cccnc43)c2)cc1,2%,2,0%,10,.
O=C(CN1CCN(CC(=O)Nc2ccccc2Cl)CC1)NCC1(N2CCOCC2)CCCCC1,5%,98*,7%,-10,-2%
CCCc1cnc(Nc2nc(C(N)Cc3ccc(C(F)(F)F)cc3)cs2)nc1 (configuration not stated),.,0,-8%,.,.
CCN(CC)c1ccc2cc(-c3nnc(-c4cccc(Cl)c4)o3)c(=O)oc2c1,?,62*,?,-20,.
O=c1[nH]c2cc(Br)cnc2nc1/C=C(\O)c1ccc(F)cc1,10µM*,4,-9%,-5,2%
O=S(=O)(Nc1nc2n(n1)C(c1ccccc1)C=C(c1ccc(Cl)cc1)N2)c1ccccc1 (configuration not stated),22µM*,7,?,-6,.
O=C(CCC(=O)Nc1ccc(F)cc1)N/N=C/c1ccc(O)cc1O,-14%,-1,-5%,-10,-2%
COc1ccc([C@@H]2C[C@H]3[C@@H](CN2S(=O)(=O)c2ccccc2)C(=O)C[C@@H](c2ccccc2F)N3S(=O)(=O)c2ccc(C)cc2)cc1,-5%,0,-3%,-9,.
Cc1nn(C)c(Cl)c1S(=O)(=O)N(Cc1ccco1)c1ncnc2nc[nH]c12,.,-1,2%,.,.
Cc1nc2sc(C#N)c(N)c2c2c1CCCC2,.,1,2%,6,21%
Cc1cccc(Cn2cnc3c(cnn3C(C)(C)C)c2=O)c1F,.,2,0%,-3,.
c1ccc(C2=NN(c3ccccc3)C(c3ccco3)C2)cc1 (configuration not stated),-5%,1,0%,-20,16µM*
N#CC1=C(N)OC2=C(CC/C2=C\c2ccccc2)C1c1ccccc1 (configuration not stated),?,55*,?,-8,24%
COc1cc2c(cc1NC(=O)c1ccccc1C)n(C)c(=O)n2C,-4%,-1,-6%,-15,.
C=CCn1c(C)cc(C2=NNC(=Nc3ccc(C)cc3)SC2)c1C,7%,0,-3%,10,-3%
CCCCN(CCC#N)c1ccc(/C=C/c2ccnc3ccccc23)cc1,.,16,?,.,.
Cc1ccc(S(=O)(=O)N2C[C@@H]3[C@H]4CC[C@H](C4)[C@@H]3[C@@H](C)[C@@H]2c2ccco2)cc1,0%,28,-3%,-4,12%
Cc1ccc2nc(SCC(=O)Nc3ccc4sc(C)nc4c3)c(C#N)cc2c1,11µM*,-1,-4%,9,-1%
CCc1ccc(S(=O)(=O)Nc2ccc(-c3nc4cccnc4s3)cc2)s1,-12%,1,-5%,-3,33%
O=C1CSC(=S)N1Cc1cccnc1,11µM*,2,?,26,2%
Cc1nn(-c2ccccc2)c2sc(C(=O)Nc3cccc(Cl)c3)cc12,-8%,1,0%,-5,.
